Laboratory results from PubChem BioAssay (NCI).
This is part of a sample that, as a whole, favours compounds with a hit. Of some 79,000 tested, about 15% had one in any assay. Unmarked numbers belong to inactive results. The source made the active and inactive calls. Rule as the data show it: active = growth inhibition above about 70%; inactive = the rest.

Assays:
[1] = NCI Yeast Anticancer Drug Screen. Data for the rad52 strain (AID 147);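 also: 0% = growth of vehicle-treated control cultures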; conditions: S. cerevisiae rad52 mutant growth inhibition, stronger effect = higher value
Procedure, shortened: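 Vehicle-treated cultures served as the reference for growth inhibition of compound-exposed yeast bearing a DNA repair mutation.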

[2] = NCI Yeast Anticancer Drug Screen. Data for the wt1 strain (AID 149);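 also: 0% = growth of vehicle-treated wt1 cultures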; conditions: S. cerevisiae wt1 strain (SPY 50644) growth inhibition, stronger effect = higher value
Procedure, shortened: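 Readout: yeast growth inhibition, normalised to vehicle controls, in the wt1 strain exposed to test compounds.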

[3] = NCI Yeast Anticancer Drug Screen. Data for the rad50EPP+ strain (AID 151);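 also: 0% = growth of vehicle-treated control cultures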; conditions: S. cerevisiae rad50 mutant strain, stronger effect = higher value
Procedure, shortened: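 In this screen, rad50EPP+ yeast were exposed to compounds. Growth inhibition was scored against vehicle-treated controls.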

[4] = NCI Yeast Anticancer Drug Screen. Data for the mgt1 strain (AID 153); conditions: S. cerevisiae mgt1 mutant growth inhibition, stronger effect = higher value
Procedure, shortened: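 mgt1 strain exposed; growth vs vehicle control recorded as inhibition.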

[5] = NCI Yeast Anticancer Drug Screen. Data for the rad50 strain (AID 155);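 also: 0% = growth of vehicle-only cultures of the same strain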; conditions: S. cerevisiae rad50 strain growth inhibition, stronger effect = higher value
Procedure, shortened: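 Compounds were tested on a yeast strain with an engineered DNA damage repair alteration; the reported value is growth inhibition normalised to vehicle treatment.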

[6] = NCI Yeast Anticancer Drug Screen. Data for the mec2-1 strain (AID 157); conditions: S. cerevisiae mec2-1 strain, stronger effect = higher value
Procedure, shortened: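 Vehicle-treated cultures served as reference for growth inhibition of compound-exposed mec2-1 yeast.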

[7] = NCI Yeast Anticancer Drug Screen. Data for the rad14 strain (AID 159);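 also: 0% = growth of vehicle-treated control cultures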; conditions: S. cerevisiae rad14 strain growth inhibition, stronger effect = higher value
Procedure, shortened: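 Compound-treated yeast with a defined DNA-repair lesion; growth inhibition normalised to vehicle-treated cultures.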

[8] = NCI Yeast Anticancer Drug Screen. Data for the CLN2oe strain (AID 163);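 also: 0% = growth of vehicle-only control cultures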; conditions: S. cerevisiae CLN2oe strain, stronger effect = higher value
Procedure, shortened: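 Inhibition relative to vehicle-treated yeast is reported. Cells: strain with genetic alteration in cell-cycle control, grown with compound.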

[9] = NCI Yeast Anticancer Drug Screen. Data for the cln2 rad14 strain (AID 165);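 also: 0% = growth equal to vehicle treated cultures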; conditions: S. cerevisiae cln2 rad14 strain, stronger effect = higher value
Procedure, shortened: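 Each compound was tested on cln2 rad14 yeast. Inhibition of growth was calculated against vehicle-exposed controls.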

[10] = NCI Yeast Anticancer Drug Screen. Data for the bub3 strain (AID 167); conditions: S. cerevisiae bub3 mutant strain, stronger effect = higher value
Procedure, shortened: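 Growth of a checkpoint-deficient yeast mutant is measured after compound exposure. Values represent inhibition relative to vehicle.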

[11] = NCI Yeast Anticancer Drug Screen. Data for the wt2 strain (AID 169);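 also: 0% = growth of vehicle-treated yeast cultures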; conditions: S. cerevisiae wt2 strain growth inhibition, stronger effect = higher value
Procedure, shortened: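 Inhibition of yeast growth was determined after compound treatment, normalised to controls receiving only vehicle.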

[12] = NCI Yeast Anticancer Drug Screen. Data for the mlh1 strain (AID 171);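 also: 0% = growth of vehicle-treated control cultures of the same strain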; conditions: S. cerevisiae mlh1 strain growth inhibition, stronger effect = higher value
Procedure, shortened: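 Vehicle-normalised growth inhibition of a repair- or checkpoint-altered yeast strain following compound treatment.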

[13] = NCI Yeast Anticancer Drug Screen. Data for the sgs1 strain (AID 173);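 also: 0% = growth of vehicle-only control cultures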; conditions: S. cerevisiae sgs1 mutant, stronger effect = higher value
Procedure, shortened: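 Screen format: yeast with repair or checkpoint alterations, compound exposure, growth read relative to vehicle.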

[14] = NCI Yeast Anticancer Drug Screen. Data for the mlh1 rad18 strain (AID 175); conditions: S. cerevisiae mlh1 rad18 strain growth inhibition, stronger effect = higher value
Procedure, shortened: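 Vehicle-treated cultures served as the reference for growth inhibition in a yeast strain carrying DNA damage repair alterations exposed to each compound.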

[15] = NCI Yeast Anticancer Drug Screen. Data for the rad18 strain (AID 177); conditions: S. cerevisiae rad18 mutant growth inhibition, stronger effect = higher value
Procedure, shortened: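 Test articles were incubated with altered yeast defective in DNA damage repair. Results are given as inhibition of growth versus vehicle.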

[16] = NCI Yeast Anticancer Drug Screen. Data for the sgs1 mgt1 strain (AID 161);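 also: 0% = growth of cultures given vehicle only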; conditions: S. cerevisiae sgs1 mgt1 strain, stronger effect = higher value
Procedure, shortened: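 Test agents were incubated with a DNA-repair-mutant yeast strain. Growth was then read and compared against vehicle-treated controls.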

[17] = at 5.0 µM (retest, dose inferred, filed as 0.5)
[18] = at 50.0 µM (retest, dose inferred, filed as 5.0)

Cc1cccc2c(NCCCN(C)C)c3c([N+](=O)[O-])ccc(C)c3nc12
growth inhibition ([1]; at 1.2 µM): 76% (active) | growth inhibition ([1]; at 3.7 µM): 91% (active) | growth inhibition ([1]; at 11.0 µM): 94% (active) | growth inhibition ([1]; at 33.0 µM): 97% (active) | growth inhibition ([1]; at 100.0 µM): 97% (active) | growth inhibition ([2]; at 1.2 µM): 5% | growth inhibition ([2]; at 3.7 µM): 13% | growth inhibition ([2]; at 11.0 µM): 39% | growth inhibition ([2]; at 33.0 µM): 95% (active) | growth inhibition ([2]; at 100.0 µM): 97% (active) | growth inhibition ([3]; at 1.2 µM): 29% | growth inhibition ([3]; at 3.7 µM): 55% | growth inhibition ([3]; at 11.0 µM): 85% (active) | growth inhibition ([3]; at 33.0 µM): 94% (active) | growth inhibition ([3]; at 100.0 µM): 95% (active) | growth inhibition ([4]; at 1.2 µM): 8% | growth inhibition ([4]; at 3.7 µM): 20% | growth inhibition ([4]; at 11.0 µM): 69% | growth inhibition ([4]; at 33.0 µM): 98% (active) | growth inhibition ([4]; at 100.0 µM): 98% (active) | growth inhibition ([5]; at 1.2 µM): 54% | growth inhibition ([5]; at 3.7 µM): 79% (active) | growth inhibition [5, 17]: 1% | growth inhibition ([5]; at 11.0 µM): 92% (active) | growth inhibition ([5]; at 33.0 µM): 94% (active) | growth inhibition [5, 18]: 78% (active) | growth inhibition ([5]; at 50.0 µM): 97.8% (active) | growth inhibition ([5]; at 100.0 µM): 96% (active) | growth inhibition ([6]; at 1.2 µM): 22% | growth inhibition ([6]; at 3.7 µM): 61% | growth inhibition [6, 17]: -2% | growth inhibition ([6]; at 11.0 µM): 96% (active) | growth inhibition ([6]; at 33.0 µM): 98% (active) | growth inhibition [6, 18]: 11% | growth inhibition ([6]; at 50.0 µM): 96.9% (active) | growth inhibition ([6]; at 100.0 µM): 98% (active) | growth inhibition ([7]; at 1.2 µM): 98% (active) | growth inhibition ([7]; at 3.7 µM): 98% (active) | growth inhibition ([7]; at 11.0 µM): 99% (active) | growth inhibition ([7]; at 33.0 µM): 99% (active) | growth inhibition ([7]; at 100.0 µM): 98% (active) | growth inhibition ([8]; at 1.2 µM): -2% | growth inhibition ([8]; at 3.7 µM): 9% | growth inhibition ([8]; at 11.0 µM): 41% | growth inhibition ([8]; at 33.0 µM): 88% (active) | growth inhibition ([8]; at 100.0 µM): 96% (active) | growth inhibition [9, 17]: 49% | growth inhibition [9, 18]: 95% (active) | growth inhibition ([9]; at 50.0 µM): 91% (active) | growth inhibition ([10]; at 1.2 µM): -8% | growth inhibition ([10]; at 3.7 µM): -6% | growth inhibition [10, 17]: -24% | growth inhibition ([10]; at 11.0 µM): 16% | growth inhibition ([10]; at 33.0 µM): 90% (active) | growth inhibition [10, 18]: 97% (active) | growth inhibition ([10]; at 50.0 µM): 72.2% (active) | growth inhibition ([10]; at 100.0 µM): 96% (active) | growth inhibition ([11]; at 1.2 µM): 4% | growth inhibition ([11]; at 3.7 µM): 15% | growth inhibition ([11]; at 11.0 µM): 49% | growth inhibition ([11]; at 33.0 µM): 95% (active) | growth inhibition ([11]; at 100.0 µM): 97% (active) | growth inhibition ([12]; at 1.2 µM): 8% | growth inhibition ([12]; at 3.7 µM): 18% | growth inhibition ([12]; at 11.0 µM): 63% | growth inhibition ([12]; at 33.0 µM): 97% (active) | growth inhibition ([12]; at 100.0 µM): 98% (active) | growth inhibition ([13]; at 1.2 µM): 85% (active) | growth inhibition ([13]; at 3.7 µM): 92% (active) | growth inhibition ([13]; at 11.0 µM): 95% (active) | growth inhibition ([13]; at 33.0 µM): 98% (active) | growth inhibition ([13]; at 100.0 µM): 98% (active) | growth inhibition [14, 17]: 12% | growth inhibition [14, 18]: 61% | growth inhibition ([14]; at 50.0 µM): 97.1% (active) | growth inhibition ([15]; at 1.2 µM): 96% (active) | growth inhibition ([15]; at 3.7 µM): 96% (active) | growth inhibition ([15]; at 11.0 µM): 96% (active) | growth inhibition ([15]; at 33.0 µM): 96% (active) | growth inhibition ([15]; at 100.0 µM): 96% (active)

O=C(NO)c1coc2ccccc2c1=O
growth inhibition ([1]; at 1.2 µM): -1% | growth inhibition ([1]; at 3.7 µM): -4% | growth inhibition ([1]; at 11.0 µM): -2% | growth inhibition ([1]; at 33.0 µM): -2% | growth inhibition ([1]; at 100.0 µM): 9% | growth inhibition ([2]; at 1.2 µM): 4% | growth inhibition ([2]; at 3.7 µM): -3% | growth inhibition ([2]; at 11.0 µM): -3% | growth inhibition ([2]; at 33.0 µM): -3% | growth inhibition ([2]; at 100.0 µM): 0% | growth inhibition ([3]; at 1.2 µM): -2% | growth inhibition ([3]; at 3.7 µM): -6% | growth inhibition ([3]; at 11.0 µM): -3% | growth inhibition ([3]; at 33.0 µM): -5% | growth inhibition ([3]; at 100.0 µM): -1% | growth inhibition ([4]; at 1.2 µM): -2% | growth inhibition ([4]; at 3.7 µM): 2% | growth inhibition ([4]; at 11.0 µM): -14% | growth inhibition ([4]; at 33.0 µM): -5% | growth inhibition ([4]; at 100.0 µM): 9% | growth inhibition ([5]; at 1.2 µM): 5% | growth inhibition ([5]; at 3.7 µM): -5% | growth inhibition [5, 17]: -3% | growth inhibition ([5]; at 11.0 µM): 1% | growth inhibition ([5]; at 33.0 µM): 0% | growth inhibition [5, 18]: 24% | growth inhibition ([5]; at 50.0 µM): 31.1% | growth inhibition ([5]; at 100.0 µM): 15% | growth inhibition ([6]; at 1.2 µM): -3% | growth inhibition ([6]; at 3.7 µM): -5% | growth inhibition [6, 17]: 1% | growth inhibition ([6]; at 11.0 µM): -1% | growth inhibition ([6]; at 33.0 µM): -4% | growth inhibition [6, 18]: 10% | growth inhibition ([6]; at 50.0 µM): 86.1% (active) | growth inhibition ([6]; at 100.0 µM): 0% | growth inhibition ([7]; at 1.2 µM): 0% | growth inhibition ([7]; at 3.7 µM): -1% | growth inhibition ([7]; at 11.0 µM): -1% | growth inhibition ([7]; at 33.0 µM): -2% | growth inhibition ([7]; at 100.0 µM): 1% | growth inhibition [16, 17]: 15% | growth inhibition [16, 18]: 13% | growth inhibition ([16]; at 50.0 µM): 62% | growth inhibition [9, 17]: -4% | growth inhibition [9, 18]: 16% | growth inhibition ([9]; at 50.0 µM): 19.8% | growth inhibition ([10]; at 1.2 µM): -6% | growth inhibition ([10]; at 3.7 µM): -5% | growth inhibition [10, 17]: 13% | growth inhibition ([10]; at 11.0 µM): -2% | growth inhibition ([10]; at 33.0 µM): -2% | growth inhibition [10, 18]: 61% | growth inhibition ([10]; at 50.0 µM): 13.7% | growth inhibition ([10]; at 100.0 µM): -5% | growth inhibition ([11]; at 1.2 µM): -2% | growth inhibition ([11]; at 3.7 µM): -4% | growth inhibition ([11]; at 11.0 µM): -3% | growth inhibition ([11]; at 33.0 µM): -3% | growth inhibition ([11]; at 100.0 µM): 4% | growth inhibition ([12]; at 1.2 µM): -1% | growth inhibition ([12]; at 3.7 µM): 0% | growth inhibition ([12]; at 11.0 µM): -1% | growth inhibition ([12]; at 33.0 µM): 1% | growth inhibition ([12]; at 100.0 µM): 11% | growth inhibition ([13]; at 1.2 µM): -1% | growth inhibition ([13]; at 3.7 µM): -3% | growth inhibition ([13]; at 11.0 µM): -2% | growth inhibition ([13]; at 33.0 µM): -2% | growth inhibition ([13]; at 100.0 µM): 6% | growth inhibition [14, 17]: 13% | growth inhibition [14, 18]: 10% | growth inhibition ([14]; at 50.0 µM): -7.15% | growth inhibition ([15]; at 1.2 µM): -2% | growth inhibition ([15]; at 3.7 µM): -3% | growth inhibition ([15]; at 11.0 µM): 2% | growth inhibition ([15]; at 33.0 µM): -4% | growth inhibition ([15]; at 100.0 µM): 25%
